# Results published in PubChem BioAssay AID1851 (National Center for Advancing Translational Sciences (NCATS), 2009).
# Screen size: about 16,000 compounds; about 2,600 (16%) were called active. About 20% were inconclusive and are not listed. Not all results are given here. A number with no mark means an inactive call. Calls follow the shape of the dose curve; as a rule, active = well fitted curve in the direction sought with a large enough effect; inconclusive = small, poorly fitted or top-dose-only effect, or effect the other way; inactive = no such curve, though single readings can be large or run the other way.
# Biological target: Cytochrome P450 2D6 (Homo sapiens) (UniProt P10635)
# Assay: Cytochrome panel assay with activity outcomes
# Conditions: recombinant CYP, pro-luciferin dealkylation, luminescence, p450-cyp2d6; series mostly up to 57.1 µM; activity, negative = inhibition: at the top concentration
# % is scaled to controls: 0 for no effect and ±100 for the full control effect.
# Cytochrome P450 2D6 (Homo sapiens), sequence (P10635 whole entry, looked up): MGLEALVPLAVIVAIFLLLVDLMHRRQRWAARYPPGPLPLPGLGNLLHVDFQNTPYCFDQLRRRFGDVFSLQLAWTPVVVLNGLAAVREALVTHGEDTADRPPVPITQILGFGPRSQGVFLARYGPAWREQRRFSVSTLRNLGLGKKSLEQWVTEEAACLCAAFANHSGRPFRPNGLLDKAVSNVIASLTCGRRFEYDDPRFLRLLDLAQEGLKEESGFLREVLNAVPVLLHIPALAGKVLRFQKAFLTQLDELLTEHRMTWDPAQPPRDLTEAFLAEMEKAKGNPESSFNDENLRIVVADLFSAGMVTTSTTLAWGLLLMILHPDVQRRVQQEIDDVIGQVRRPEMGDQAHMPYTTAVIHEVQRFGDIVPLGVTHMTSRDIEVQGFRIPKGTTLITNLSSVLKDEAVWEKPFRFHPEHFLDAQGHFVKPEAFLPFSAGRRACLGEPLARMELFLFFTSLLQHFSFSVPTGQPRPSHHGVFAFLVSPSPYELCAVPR
SMILES,"activity, negative = inhibition",AC50
Cc1cc(NC(=S)NC(=O)CC(C)C)ccc1Br,-0.0883%,
CN1CCN(c2ncc3nc(-c4ccc(F)cc4)c(=O)n(C4CC4)c3n2)CC1,2.59%,
O=[N+]([O-])c1ccc(Cl)c(-c2ccc(/C=N/c3c(-c4ccco4)nc4ccccn34)o2)c1,1.14%,
CC(C)c1ccc(/C=C2\C=C(c3ccc4ccccc4c3)OC2=O)cc1,2.54% [at 11.4 µM],
O=C(NC1CCCC1)C1CC(c2ccc(F)cc2)=NO1 (configuration not stated),10.7%,
OC[C@@H]1O[C@H](O)[C@@H](Cl)[C@H](O)[C@@H]1O,5.2%,
COc1ccc(CCn2c(=N)c(C(=O)NCc3ccco3)cc3c(=O)n4ccccc4nc32)cc1,,1.12 µM (active)
COc1ccccc1CN1CCCC2(CCN(C(=O)c3cccn3C)CC2)C1,,3.16 µM (active)
Cc1cc(C)c(C#N)c(Oc2ccc(F)cc2)n1,9.74%,
CCOC(=O)c1c(C)[nH]c(C(=O)OCC(=O)NC2CCS(=O)(=O)C2)c1C (configuration not stated),2.53%,
CC1CCCC(NC(=O)C2CCN(S(=O)(=O)N3CCC4(CC3)OCCO4)CC2)C1C (configuration not stated),-11.3%,
CC(=O)NCCNc1nc(-c2ccc(C(=O)N(C)C)cc2)nc2ccccc12,-4.75%,
Cc1sc(N/N=C/C=C/c2ccccc2)nc1-c1ccccc1,-10.8%,
O=C(O)CCc1ccc(-c2ccc(Cl)cc2)n1CCC(=O)O,14.3%,
COc1cc(CC(=O)O)c(C(C)=O)cc1OC,-1.85%,
CCC(=O)N(C)/C=C1\Sc2ccccc2C1=O,-4.29%,
Cc1ccc(C(=O)N/N=C/c2nc3ccccc3n2C)cc1,-3%,
CC(=O)OCC1=C(C(=O)O)N2C(=O)[C@@H](NC(=O)CSc3ccncc3)[C@@H]2SC1,-9.3% [at 25.6 µM],
O=C(NNS(=O)(=O)c1ccccc1)c1cccnc1,14.2% [at 11.4 µM],
CS(=O)(=O)N1CCC2(CCCN(C(c3ccccc3)c3ccccc3)C2)CC1,,5.01 µM (active)
CCOC(=O)N/N=C1/C[C@@H](O)[C@@H](O)[C@@H]2[C@@H]3C(=O)N(C(C)(C)C)C(=O)[C@H]3CC[C@H]12,-1.55% [at 11.4 µM],
CN1CCN(c2ncc3nc(-c4ccc(F)cc4)c(=O)n(Cc4cccs4)c3n2)CC1,,inactive
O=C(N/N=C/c1cccc(OC2CSC2)c1)c1ccccc1O,-21.8%,
CC(=O)OC[C@H]1O[C@@H](O/N=C(\C)CCC(=O)OC[C@@H]2O[C@H](C#Cc3ccccc3)C=C[C@@H]2Oc2ccc(C)cc2)[C@H](OC(C)=O)[C@@H](OC(C)=O)[C@H]1OC(C)=O,,3.98 µM (active)
C/C(=N\NC(=S)Nc1cccc(C)c1)c1ccccc1,-25.1%,
Cc1ccccc1CS(=O)(=O)CCC(=O)NCCCN1CCN(c2ccccc2F)CC1,,3.55 µM (active)

SMILES,"activity, negative = inhibition",AC50
O=C(O)[C@@H](O)[C@@H](O)[C@@H](O)[C@@H](O)C(=O)O (tested in a mixture with another compound),-8.07% [at 25.6 µM],
O=C(NCCc1cccs1)C1CC(c2c(Cl)cccc2Cl)=NO1 (configuration not stated),,5.01 µM (active)
COc1ccc(CNc2ncncc2-c2ccccc2C(F)(F)F)c(OC)c1,,0.398 µM (active)
C=C[C@@]1(C)CC(=O)[C@@]2(O)[C@@]3(C)[C@@H](O)CCC(C)(C)[C@@H]3[C@H](O)[C@H](OC(C)=O)[C@@]2(C)O1,13.2%,
O=S(=O)(N/N=C\c1cccn1-c1ccccc1)c1ccc2ccccc2c1,,5.01 µM (active)
O=c1[nH][nH]cc1C=Nc1ccccc1O,-5.68%,
Cc1ccccc1C(=O)Oc1ccc(Br)cc1C(=S)N1CCCC1,-18.1%,
Cc1ccc(-n2c(-c3ccccc3)cc(=O)nc2C)cc1,32.4%,
CC(C)[C@]1(Cl)CC[C@@H]2[C@]3(C)CCC[C@@](C)(C(=O)O)[C@H]3C[C@H](Cl)[C@@]2(Cl)[C@H]1Cl,4.09% [at 11.4 µM],
O=C1C2CCCN2C(c2ccccc2F)N1c1ccc(Cl)cc1 (configuration not stated),-25.3%,
O=C(NNC(=S)Nc1ccccc1)C1CC1,12.2%,
CCN(c1ccc(NC(=O)COC(=O)c2ccc3ccccc3n2)cc1)C(C)C,-23.3%,
O=C(Nc1nnc(COc2ccc(Cl)cc2)s1)c1ccc([N+](=O)[O-])cc1,11.5%,
CCOc1ccc(Cl)cc1CNCCNCC(C)O (configuration not stated),,3.16 µM (active)
CC(C)Oc1cccc(C(=O)NC(=S)N2CCN(c3ccc(C(F)(F)F)cc3[N+](=O)[O-])CC2)c1,-16.2%,
COC(=O)CNC(=O)CCCCC(=O)NCC(=O)OC,-4.75%,
CC(=O)NCCC(=O)Nc1sc2c(c1-c1nc3ccccc3[nH]1)CCCC2,-28.3%,
C[C@@H](C(=O)NCCF)[C@H]1C[C@]1(C)[C@H](NC(=O)OCc1ccccc1)c1ccccc1,,6.31 µM (active)
CCN(CC)S(=O)(=O)N1CCC(C(=O)NC2CCCC2)CC1,-1.15%,
Cn1c[n+](C)cc1/C=N/O,-3.03%,
Cc1ccc(Nc2nc(-c3c(C)nc4ncccn34)cs2)cc1,,12.6 µM (active)
Cc1cc(C)c(NC(=O)CSc2nnc(Cc3cccn3C)n2-c2ccc(F)cc2)c(C)c1,-28.9%,
Cc1cccc(N(CC(=O)N2CCOCC2)S(C)(=O)=O)c1,6.15%,
Cc1nn(C)c(C(=O)NNC(=S)Nc2ccc(Cl)cc2)c1[N+](=O)[O-],-24.6%,
CCOc1c(Cl)cc(C(=O)Nc2ccccc2-c2ccccc2)cc1Cl,,0.0126 µM (active)
COC(=O)[C@]1(C)CCC(c2ccc(C)cc2)=C(CC(=O)O)C1,13.4% [at 11.4 µM],

SMILES,"activity, negative = inhibition",AC50
CCOc1ccc(NC(=O)CSc2nc(C)c3c(c2C#N)CCCC3)cc1,-8%,
CCOC(=O)c1c(C)c(C(=O)N2CCN(C(=O)c3ccco3)CC2)c(C)n1C,16.8%,
CCOC(=O)c1cnc2c(cnn2C)c1NCCCN(C)C,-15.8%,
COc1ccc(/C=N/NC(=O)c2sccc2OCc2ccc(F)cc2)cc1OC,0.295%,
C=CCNc1sc(C(=O)c2ccccc2)c(N)c1C#N,-15.1%,
COc1cc2c(cc1OC)CN(C(=S)Nc1ccccc1)CC2,6.67%,
CN(C)C(=O)c1ccc(-c2cncnc2NCCc2cnc[nH]2)cc1,,0.794 µM (active)
CC1CN(C(=O)COc2ncnc3ccccc23)CC(C)O1 (configuration not stated),-0.13%,
O=C(NCc1cccnc1)c1sc2cc(Cl)ccc2c1Cl,-81.1%,
CCC(CC)C(=O)Nc1cccc(C(=O)Nc2ccc(OC)cc2[N+](=O)[O-])c1,13%,
CCSc1ncnc2c1sc1nc(-c3ccco3)c3c(c12)CC(C)(C)OC3,-3.51%,
CCOc1cc(C)ccc1OCc1nnc(SCC(=O)c2cccc([N+](=O)[O-])c2)n1CC,5.77%,
O=C(CC1C(=O)N(c2ccc(Cl)cc2)C(=S)N1CCc1ccncc1)Nc1ccc(F)cc1 (configuration not stated),,2.24 µM (active)
O=C(NCCN1CCN(C(=O)C(c2ccccc2)c2ccccc2)CC1)C(=O)Nc1ccccc1,-10%,
CC(=O)c1c(O)c(C)c(-c2ccccc2)n(-c2ccccc2)c1=O,14.1%,
CCSc1nc2ccccc2n1C(=O)/C=C\c1ccc(OC)c(OC)c1,-26.1%,
CNC(=O)/C=C1\NC(C)(C)Cc2c1ccc1ccccc21,,14.1 µM (active)
CO[C@H]1COC(=O)C/C=C\[C@H](C)[C@@H](OC)COC(=O)[C@H](Cc2ccccc2)NC(=O)C/C=C\[C@@H]1C,-13.7% [at 11.4 µM],
CCn1c(SCC(=O)NC(=O)NCc2ccco2)nnc1-c1cccs1,-27.5%,
CN(C)C(=O)c1ccc(-c2nccc(NCc3cccnc3)n2)cc1,-5.03%,
Cc1ccc(OCC(=O)NNC(=O)C2CCN(c3ncccn3)CC2)cc1,-28%,
FC(F)(F)c1ccccc1-c1ccc2ncnc(NC3CC3)c2c1,,20 µM (active)
Cc1c(OC(=O)c2ccc([N+](=O)[O-])cc2)c2c(c[n+]1C)COC(C)(C)OC2,8.33%,
Cc1cnc(CNc2ccnc(-c3cccc(NS(C)(=O)=O)c3)n2)cn1,4.19%,
Nc1nc2c(c(=O)[nH]1)CN(CCCN1CCOCC1)CN2,0.904% [at 11.4 µM],
N.N.O=C(O)C1(C(=O)O)CCC1.[Pt],-10.9%,

SMILES,"activity, negative = inhibition",AC50
CN(C)Cc1cc(C(C)(C)C)ccc1-c1ccc(C(C)(C)C)cc1CN(C)C,4.2% [at 11.4 µM],
Cc1ccccc1C1C(C#N)=C2N=C(N)c3c(sc4c3CCCCC4)N2C2=C1C(=O)CC(C)(C)C2 (configuration not stated),1.58%,
Nc1nc(-c2cccc([N+](=O)[O-])c2)cc(-c2cc(-c3cccc([N+](=O)[O-])c3)nc(N)n2)n1,-5.72% [at 11.4 µM],
COc1cc(C(=O)Nc2cc(C(F)(F)F)ccc2Cl)cc(OC)c1OC,-5.08%,
CCC(C)n1c(NC(=O)c2ccccc2)c(C#N)c2nc3ccccc3nc21 (configuration not stated),-25%,
COc1cccc(N2CCN(C(=O)Nc3ccc4c(c3)NC(=O)CO4)CC2)c1,-13.3%,
COc1ccc(Oc2ncc3nc(-c4cccs4)c(=O)n(Cc4cccc(OC)c4)c3n2)cc1,-14.7%,
O=C(CN1C(=O)C2C3C=CC(C3)C2C1=O)Nc1ccc2c(c1)OCCO2 (configuration not stated),-6.26%,
CCCC(=O)Nc1cc(-c2cn3cccnc3n2)ccc1OC,-19.8%,
O=c1ccn(-c2cccc(C(F)(F)F)c2)nc1-c1ccn(-c2ccccc2F)n1,-11.5%,
C/C(=N\Nc1nnc(C)c(=O)[nH]1)C(=O)O,-0.0511%,
CC#CCCCC(=O)Nc1ccc(C(=O)O)cc1,14.3%,
COc1ccc(Cc2nnc(NC(=O)c3ccc(Cl)c([N+](=O)[O-])c3)s2)cc1,9.11%,
Cc1cc(C(C#N)c2cccc(Cl)c2)n2ncnc2n1 (configuration not stated),-12.6%,
O=C1CCCN1CC(O)CS(=O)(=O)c1ccccc1 (configuration not stated),-0.283%,
C[C@H]1COC(=O)[C@H]2CCCN2C(=O)[C@@H](C)COC(=O)[C@H](Cc2ccccc2)NC1=O,2.57% [at 11.4 µM],
Brc1ccc(-c2nnc(-c3cccc(Br)c3)o2)cc1,16.4%,
CN(C)C(=O)c1ccc(-n2nc(C(F)(F)F)c3c2CCCC3)cc1,,8.91 µM (active)
FC(F)(F)c1ccccc1-c1nccc(NCc2cccs2)n1,,25.1 µM (active)
Cc1ccc(CN2C(=O)CCC2C(=O)NCc2cccnc2)cc1 (configuration not stated),-15.9%,
COc1ccc(OCCNS(=O)(=O)c2ccc3oc4ccccc4c3c2)cc1,-2.58%,
O=c1c(CCc2ccccc2)nc2cnc(Oc3ccccc3)nc2n1C1CC1,-18.6%,
CCCNc1nc(NCC)nc(OC)n1,3.27%,
CCOc1c2ccc(C(=O)NCCCCc3ccccc3)cc2nn1C,,0.282 µM (active)
